Activity calls are given as the source filed them. Calls come from the whole dose curve; as a rule, active = well fitted curve in the direction sought with a large enough effect; inactive = no such curve, though single readings can be large or run the other way.
Test: qHTS for small molecule inhibitors of Yes1 kinase: Counter Assay (AID 686950);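 note: no kinase present so only ADP-Glo detection of a fixed ADP amount is tested; luminescence from ADP-Glo reporting ADP in a fixed ATP and ADP mixture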
Settings: series mostly up to 76.9 µM
Method in brief: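 Enzyme-free detection counter-screen: compounds preincubated 20 min in buffer, then 0.08 mM ATP plus 0.02 mM ADP added for 60 min at room temperature; ADP-Glo luminescence. Buffer 50 mM Tris pH 7.5, 10 mM MgCl2, 150 mM NaCl; normalized to ATP+ADP and ATP-only controls.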

SMILES	outcome
CCOc1cc(C=C2C(=O)N(c3ccccc3)N=C2C)cc(Cl)c1OCC(=O)OC	inactive
COc1c(Cl)cc2c([nH]c3cnccc32)c1NC(=O)c1cccnc1C	inactive
Cc1cc2c(F)c(Oc3ncnn4cc(OC[C@@H](C)O)c(C)c34)ccc2[nH]1	inactive
COc1ccc(-c2c(-c3ccc(O)cc3O)n[nH]c2C)cc1	inactive
COCC(=O)NCC=Cc1ccc2ncnc(Nc3ccc(Oc4ccc(C)nc4)c(C)c3)c2c1	inactive
CCC(C)(C)C(=O)O[C@H]1C[C@@H](C)C=C2C=C[C@H](C)[C@H](CC[C@@H]3C[C@@H](O)CC(=O)O3)[C@H]21	inactive
CCCCCCCc1ccc(CCc2cccc(O)c2C(=O)O)cc1	inactive
O=c1[nH]c(-c2ccc(C(F)(F)F)cc2)nc2c1CSCC2	inactive
O=c1ncn2nc(Sc3ccc(F)cc3F)ccc2c1-c1c(Cl)cccc1Cl	inactive
NC(=O)C1CCCc2c1[nH]c1ccc(Cl)cc21 (configuration not stated)	inactive
CCn1c(-c2nonc2N)nc2cnc(Oc3cccc(NC(=O)c4ccc(OCCN5CCOCC5)cc4)c3)cc21	inactive
Cc1ccccc1C(C(=O)NC1CCCC1)N(C(=O)Cn1cnc2ccccc21)c1cccc(F)c1 (configuration not stated)	inactive
CCc1cc(Nc2nccc(-c3c(-c4ccc(OC)c(C(=O)Nc5c(F)cccc5F)c4)nc4ccccn34)n2)c(OC)cc1N1CCC(N2CCN(S(C)(=O)=O)CC2)CC1	inactive
Cc1ccnc(NS(=O)(=O)c2ccc(NC(=O)Nc3ccc(S(=O)(=O)Nc4nccc(C)n4)cc3)cc2)n1	inactive
CCOC(=O)C1=C[C@@]2(CC)CCCN3CCc4c(n1c1ccccc41)[C@H]32	inactive
CS(=O)(=O)c1ccc(C(=O)Nc2ccc(Cl)c(-c3ccccn3)c2)c(Cl)c1	inactive
CC(C)(N)C(=O)N[C@H](COCc1ccccc1)C(=O)N1CCC2(CC1)CN(S(C)(=O)=O)c1ccccc12	inactive
C[C@]1(c2nc3c(C(N)=O)cccc3[nH]2)CCCN1	inactive
O=C(C1CC1)N1CC[C@@H](Cn2c(-c3ccc(-c4ccc5occc5c4)cc3)nc3cnccc32)C1	inactive

SMILES	outcome
O=C(C=Cc1ccc(/C=C/C(=O)Nc2ccc(C3=NCCN3)cc2)cc1)Nc1ccc(C2=NCCN2)cc1	inactive
CN(C)c1ccc(C2Nc3ccc4ccccc4c3C3=C2C(=O)CC(C)(C)C3)cc1Br (configuration not stated)	inactive
Fc1ccc(Cl)cc1-c1nc(Nc2ccncc2)c2nccnc2n1	inactive
CC1(C)CNc2cc(NC(=O)c3cccnc3NCc3ccncc3)ccc21	inactive
C[C@@H]1CN(Cc2ccc(F)cc2)[C@@H](C)CN1C(=O)c1cc2c(C(=O)C(=O)N(C)C)cn(C)c2cc1Cl	inactive
Cc1cnc(Nc2ccc(OCCN3CCCC3)cc2)nc1Nc1cccc(S(=O)(=O)NC(C)(C)C)c1	inactive
CCN(CC)CCCC(C)Nc1nc(C)cc(Nc2ccc3nc(C)cc(N)c3c2)n1 (configuration not stated)	inactive
COc1ccc(-c2ccc3c(N4CCOCC4)nc(N4C[C@@H](C)O[C@@H](C)C4)nc3n2)cc1CO	inactive
CNC(=O)c1ccc(C)c(-n2c(C)cc(OCc3ccc(F)cc3F)c(Br)c2=O)c1	inactive
CCN(CCCO)CCCOc1ccc2c(Nc3cc(CC(=O)Nc4cccc(F)c4)[nH]n3)ncnc2c1	inactive
Cc1cc(Nc2nc(N[C@@H](C)c3ncc(F)cn3)ncc2Cl)n[nH]1	inactive
Cn1c(=O)c(F)c(Nc2ccc(I)cc2F)c2c(=O)n(C[C@@H](O)CO)cnc21	inactive
COc1cc(F)c(F)c(Nc2ccc(I)cc2F)c1NS(=O)(=O)C1(C[C@H](O)CO)CC1	inactive
COc1nc(-c2ccc3c(c2)OCO3)n(-c2ccc(NC(=O)CSc3ccccc3)cc2)n1	inactive
O=C(O)CCc1ccc(NCc2cccc(Oc3ccccc3)c2)cc1	inactive
CC(C)c1onc(-c2c(Cl)cccc2Cl)c1COc1ccc(/C=C/c2cccc(C(=O)O)c2)c(Cl)c1	inactive
CCCn1c(=O)c2[nH]c(C34CC5CC3C[C@@H](C5)C4)nc2n(CCC)c1=O	inactive
Cc1cccc(-c2nn(C(=S)Nc3ccccc3)cc2-c2ccnc3ccccc23)n1	inactive
